Test results reported in PubChem BioAssay AID2551 (National Center for Advancing Translational Sciences (NCATS), 2010).
Values joined by “and” are separate entries in the source; they are usually repeats but may differ in a detail not shown here. Equal entries are not always repeated. The whole screen tested about 310,000 compounds, of which about 17,000 (5.5%) were called active. Where a call stands in place of a potency, no number is given. Not shown: some 11% with an inconclusive outcome. The sample holds actives, similar compounds and a random draw of the others, so the mix is not that of the screen. Calls come from the whole dose curve; as a rule, active = well fitted inhibition curve with a large enough effect; inconclusive = small, poorly fitted or top-dose-only effect, or effect the other way; inactive = no such curve, though single readings can be large or run the other way. Some structures have more than one record in an assay (separate samples or runs), and their calls can disagree.

Target: Nuclear receptor ROR-gamma (Mus musculus) (UniProt P51450)
Assay: qHTS for inhibitors of ROR gamma transcriptional activity; note: nearly all actives have a fitted effect of over 60% in size
Settings: Drosophila S2 Gal4-RORgamma UAS-luciferase reporter, 20 h; series mostly up to 53.6 µM
Summary of the method: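 Using a luciferase readout, inhibitors were identified by reduced reporter activity in Drosophila cells coexpressing a copper-inducible Gal4–ROR gamma fusion and UAS-driven Photinus luciferase, incubated 20 hr after 700 uM copper sulfate.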
Potency is the fitted concentration of half-maximal effect.

Sequence of Nuclear receptor ROR-gamma (Mus musculus) (P51450 whole entry, looked up): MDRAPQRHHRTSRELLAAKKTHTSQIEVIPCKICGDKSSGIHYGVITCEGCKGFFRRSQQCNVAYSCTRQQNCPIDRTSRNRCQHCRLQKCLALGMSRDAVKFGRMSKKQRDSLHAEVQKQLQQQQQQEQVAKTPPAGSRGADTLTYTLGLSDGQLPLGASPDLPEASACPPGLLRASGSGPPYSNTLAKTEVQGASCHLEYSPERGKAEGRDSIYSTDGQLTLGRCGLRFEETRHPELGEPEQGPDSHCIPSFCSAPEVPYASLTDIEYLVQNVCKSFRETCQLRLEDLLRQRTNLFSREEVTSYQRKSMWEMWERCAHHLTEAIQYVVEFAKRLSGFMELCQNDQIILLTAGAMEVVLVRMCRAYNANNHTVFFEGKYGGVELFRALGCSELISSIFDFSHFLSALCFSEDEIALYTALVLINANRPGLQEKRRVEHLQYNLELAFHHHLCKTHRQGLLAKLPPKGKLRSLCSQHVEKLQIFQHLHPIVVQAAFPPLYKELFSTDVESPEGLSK

Structure (SMILES)	Potency	activity change, negative = inhibition
CCC(C)[C@H](NC(=O)N1CCn2c1nc1ccccc12)C(=O)NCc1ccc(OC)cc1 (some centres undefined)	inactive	–
CN(Cc1ccc(F)cc1Cl)S(=O)(=O)c1cccs1	inactive	–
COc1ccc2[nH]c3nc(SCC(=O)NC4CC4)nnc3c2c1	inactive	–
Cc1ccc(C)c(NC(=O)c2ccc3nccnc3c2)c1	inactive	–
O=C(NC(=O)c1ccccc1)Nc1ccccc1O	7.08 µM (active)	–
Cc1cnc(CNc2nc(-c3cccnc3)nc3ccccc23)cn1	inactive	–
COc1ccc(CN2CCNC(=O)C2CC(=O)NCc2cn[nH]c2-c2ccccc2)c(F)c1 (centres undefined)	inactive	–
Cc1ccc(-n2c(C)cc(/C=N\NC(=O)CC(=O)NC(C)C)c2C)cc1	inactive	–
S=c1[nH]nc(-c2ccncc2)n1/N=C/c1ccccc1Cl	inactive	–
CCC1(C)Cc2c(sc3[nH]c(=S)n(Cc4ccccc4)c(=O)c23)CO1 (centres undefined)	0.708 µM (active)	–
COc1ccccc1NC(=S)N1CCC(NC(=O)C23CC4CC(CC(C4)C2)C3)CC1	inactive	–
CN(C)c1ccc(/C=N/Nc2cc(N3CCOCC3)nc(N3CCOCC3)n2)cc1	inactive	–
COc1cc(NS(=O)(=O)c2ccc(N/C=C(\C=O)c3nc4cc(Cl)ccc4o3)cc2)nc(OC)n1	14.1 µM (active)	–
CN1CCN(C(=O)c2ccccc2NC(=O)COc2ccccc2Cl)CC1	inactive	–
CC(C)c1nc(SCC(=O)Nc2cccc(C(=O)O)c2)c2c3c(sc2n1)CCCC3	inactive	–
Cc1csc(=Nc2ccccc2)n1CCO	inactive	–
Cc1nnc(N/N=C/c2ccccn2)[nH]c1=O	inactive	–
CCOC(=O)N1CCN(C(=O)c2cn(C)c3ccc(S(=O)(=O)N(CC)CC)cc3c2=O)CC1	inactive	–
Cc1ccc(S(=O)(=O)Nc2nc(C)cc(N/N=C/c3ccc(O)cc3)n2)cc1	inactive	–
Cc1nnc(SCC(=O)NNC(=O)c2ccc(Cl)cc2)n1CC1CCCO1 (centres undefined)	inactive	–
CCOC(=O)c1c(-c2ccccc2)oc2ccc(OCC(N)=O)cc12	inactive	–
C=CCc1ccccc1OCC(O)CN1CCN(CCO)CC1 (centres undefined)	inactive	–
C/C(=N\NC(=O)Cc1ccc(Br)cc1)c1cccnc1	inactive	–
COc1ccc(CCNC(=O)CCC(=O)NC2CCCCC2)cc1OC	inactive	–
Cc1ccccc1NC(=S)NNC(=O)c1cccc(Br)c1	11.2 µM (active)	–
O=c1c2ccccc2nc(N/N=C/c2ccccc2)n1O	11.2 µM (active)	–

Structure (SMILES)	Potency	activity change, negative = inhibition
Cc1ccc(S(=O)(=O)N(CC(=O)Nc2cccnc2)c2ccc(Br)cc2)cc1	inactive	–
Cc1ccc(-c2nnc(SCC(=O)N/N=C/c3cccs3)n2-c2ccc(C)cc2)cc1	17.8 µM (active)	–
CCOC(=O)N1CCN(C(=O)C(C)NC(=O)c2ccco2)CC1 (centres undefined)	inactive	–
COc1cccc(OCc2nnc3n2N=C(c2ccccc2)C(CC(=O)O)S3)c1 (centres undefined)	inactive	–
C=CCn1c(-c2ccc3[nH]c(C)c(C)c3c2)n[nH]c1=S	5.62 µM (active)	–
C=CCn1cc(Cl)cc(C(=O)Nc2ccccc2)c1=O	inactive	–
CCOCCCNc1nc(-c2ccccc2)nc2ccccc12	–	24.9% [at 1.91 µM] (inactive)
CCOc1cc(NC(=S)NCc2ccco2)c(OCC)cc1NC(=O)c1ccco1	1.12 µM (active)	–
C/C(=N/NC(=S)Nc1ccccc1)c1ccc2c(c1)OCO2	1.26 µM (active)	–
CCCOc1ccc(N/C=C/C(=O)C(C)(C)C)cc1	inactive	–
CCOc1cc(NC(=S)NCCCN(C)C)c(OCC)cc1NC(=O)C1CC1	inactive	–
COc1ccc(OCC(=O)Nc2ccc(N3CCC(C)CC3)cc2)cc1	inactive	–
CCOC(=O)C1=C(C)NC(=O)NC1c1ccccc1 (centres undefined)	inactive	–
Cc1nc(Nc2ccccc2F)c2nnn(Cc3ccccc3Cl)c2n1	inactive	–
Cc1cc(C)cc(NC(=O)NCc2ccccn2)c1	inactive	–
CCn1ccnc1CN(C)C(=O)c1cc(COc2ccc(Cl)cc2OC)on1	inactive	–
CSc1nc(C)cc(SC(C(C)=O)C(=O)Nc2ccccc2)n1 (centres undefined)	8.91 µM (active)	–
Oc1ccccc1/C=N/n1c(-c2cccs2)n[nH]c1=S	10 µM (active)	–
COc1ccccc1NC(=O)c1cc(N2C(=O)C3C4CCC(C4)C3C2=O)ccc1Cl (centres undefined)	inactive	–
COc1ccc(Cl)cc1C(=O)NCC#N	inactive	–
Cc1ccnc(NC(=O)c2ccoc2C)c1	inactive	–
COc1ccc(-c2nc(CS(=O)(=O)CC(=O)NCc3cccc(Br)c3)c(C)o2)cc1	inactive	–
COc1ccc2oc(=N)c(C(=O)Nc3ccc(Br)cc3)cc2c1	inactive	–
COc1ccc(/C=C/C(=O)NC(=S)NN2CCCCC2c2cccnc2)cc1 (centres undefined)	7.08 µM (active)	–
O=C(c1cncc(Br)c1)N1CCN(c2ccc([N+](=O)[O-])cc2)CC1	inactive	–
Cc1cc(=O)oc2c3c(cc(OCC(=O)NCCC(=O)N[C@@H](C)C(=O)O)c12)OC(C)(C)CC3	inactive	–

Structure (SMILES)	Potency	activity change, negative = inhibition
N#CC(C(=O)c1ccc(S(=O)(=O)N2CCCCCC2)cc1)c1nc2ccccc2[nH]1 (centres undefined)	12.6 µM (active)	–
CC(=O)c1ccc(N2CCN(C(=O)C3CCN(S(=O)(=O)c4ccc5c(c4)CC(C)N5C(=O)C4CC4)CC3)CC2)cc1 (centres undefined)	inactive	–
N#CC1=C(N)C(C#N)(C#N)[C@H](c2ccsc2)[C@H]2COCC=C12	17.8 µM (active)	–
Cc1ccc2nc(N(CCN(C)C)C(=O)C3=COCCO3)sc2c1	inactive	–
Cc1cc(C)c(C#N)c(N2CCC(C(N)=O)CC2)n1	inactive	–
CC1(C)C2CCC1(CS(=O)(=O)NCCc1c[nH]c3ccccc13)C(=O)C2 (centres undefined)	inactive	–
COc1ccccc1NC(=O)c1ccc(N2CC3CC(C2)c2cccc(=O)n2C3)c(NC(=O)c2cccnc2)c1 (centres undefined)	inactive	–
COc1ccc(CCNC(=O)CCCCCNC(=O)N2CCn3c2nc2ccccc23)cc1OC	inactive	–
O=C(NC1CCCCC1)c1cc([N+](=O)[O-])ccc1N1CCOCC1	inactive	–
O=c1c(O)c(-c2ccc(O)cc2)oc2ccccc12	7.94 µM (active)	–
Cc1ccccc1C(=O)OC1OC(=O)C(Cl)=C1Nc1ccccc1 (centres undefined)	11.2 µM (active)	–
CC(=O)c1nn(-c2cccc(C(F)(F)F)c2)c(=O)[nH]c1=O	inactive	–
O=C(Nc1ccncc1)c1ccc(Cl)c([N+](=O)[O-])c1	inactive	–
COc1cc2c(cc1OC)/C(=C/C(=O)c1ccc(NC(C)=O)cc1)NCC2	inactive	–
CCCCC[C@H]1CN(C2CCCCC2)C(=O)[C@@H]1CC(=O)NCc1ccc(OC)cc1	inactive	–
CC(=O)c1ccc(N2CCN(C(=O)CCNC(=O)Cn3ccc4ccccc4c3=O)CC2)cc1	inactive	–
O=C(/C=C/NNC(=O)c1cccc(Br)c1)c1ccccc1	inactive	–
N#Cc1c(Cl)nc(-c2cccnc2)nc1-c1ccccc1	inactive	–
O=C(COc1ccc(Br)cc1F)NC1CCN(Cc2ccccc2)CC1	inactive	–
C[C@H](NC(=O)C1CCN(S(=O)(=O)c2ccccc2)CC1)C(=O)NCc1ccccc1	inactive	–
O=S1(=O)N=C(N(CCO)/N=C/c2ccccc2F)c2ccccc21	inactive	–
O=C(Nc1cccc(C(F)(F)F)c1)c1cnccn1	inactive	–
COC(=O)Nc1nc2ccc(Sc3ccccc3)cc2[nH]1	inactive and 6.31 µM (active)	–
CC(C)CCn1cnc2c1c(=O)n(CC(=O)NC(N)=O)c(=O)n2Cc1ccccc1	inactive	–
O=C(CCNC(=O)c1ccc([N+](=O)[O-])cc1)Nc1ccccc1N1CCOCC1	inactive	–
CCN1CCCC1CNC(=O)c1cc2cc(OC)c(OC)cc2[nH]1 (centres undefined)	inactive	–

Structure (SMILES)	Potency	activity change, negative = inhibition
O=C(Nc1ccccc1F)c1ccc2c(c1)OCO2	inactive	–
COc1ccc(C(=O)Nc2ccc(C(=O)NCC3CCCO3)cc2)c(OC)c1OC (centres undefined)	inactive	–
COC(=O)Cc1ccc(Oc2ncc(C(F)(F)F)cc2Cl)cc1	inactive	–
CN(C)C(=O)CCC(=O)N1CCCCC1C(=O)Nc1ccc(Oc2ccccc2F)cc1 (centres undefined)	inactive	–
CCOc1ccc(NC(=S)N2CCC(NC(=O)c3ccccc3)CC2)cc1	inactive	–
CC(C)CNC(=S)NC(=O)c1ccc(Cl)cc1	3.98 µM (active)	–
O=C(NNC(=S)Nc1ccccc1)c1cccc(S(=O)(=O)N2CCOCC2)c1	inactive	–
CC(=O)Nc1cccc(/C(C)=N/NC(=O)c2ccccc2Cl)c1	inactive	–
CCCCc1nc2cc(C(=O)N3CCCCC3CCO)ccc2o1 (centres undefined)	inactive	–
COC(=O)c1ccc2c(=O)n(CCN3CCOCC3)c(SCC(=O)Nc3cccc(OC)c3)nc2c1	inactive	–
COc1cccc(NC(=O)CC2C(=O)NCCN2C(=S)Nc2ccc(F)cc2)c1 (centres undefined)	inactive	–
CCOc1cccc(/C=N/N2C(=O)CSC2=S)c1O	3.16 µM (active)	–
COc1ccc(/C=N/NC(=O)Nc2ccc3nsnc3c2)c(OC)c1	inactive	–
CN1CCN(C(=O)C(=O)c2cn(CC(=O)N3CCCC3)c3ccccc23)CC1	inactive	–
CCn1c(O)c(N=NC2=NC(=O)CS2)c2cc(C)ccc21	4.47 µM (active)	–
CCSc1nc2sc3c(c2c(=O)[nH]1)CC(C)(C)OC3	inactive	–
Oc1ccc(Br)cc1C=Nc1ccc2[nH]ncc2c1	11.2 µM (active)	–
Cc1nn(CC(=O)Nc2nc3ccccc3s2)c(C)c1[N+](=O)[O-]	inactive	–
Cc1cccc(C(=O)N2CCCN(C(=O)c3cccc(C)c3)CC2)c1	inactive	–
Cc1ccc(SCCSc2ncccn2)cc1	inactive	–
CCOc1ccc(/C=N/NC(N)=S)cc1	5.01 µM (active)	–
Cc1cccc(C(=O)Nc2ccccc2N2CCN(c3ccc(F)cc3)CC2)c1	inactive	–
COc1ccc(/C=C2/C(=O)N(c3ccccc3)N=C2C)c(OC)c1	inactive	–
O=C(c1ccc(Cl)c(S(=O)(=O)N2CCCCC2)c1)N1CCCCCC1	inactive	–
Cc1ccc(S(=O)(=O)Nc2ccc3ncccc3c2)cc1	inactive	–
Cc1ccc(Cl)c(OCC(=O)N2CCc3ccccc3C2)c1	–	3.92% [at 1.91 µM] (inactive)
